Screens: PubChem BioAssay, National Center for Advancing Translational Sciences (NCATS)
Most compounds without a hit are left out; they make up all but 2.4% or so of the library.
Cruzain Triton = qHTS Assay for Promiscuous and Specific Inhibitors of Cruzain (with detergent) | purified cruzain, Z-FR-AMC fluorescence, 0.01% Triton | Potency, µM, without a hit: max response, negative = inhibition, hits mostly inhibitors | 200,000 compounds, 0.43% hits;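 note: plate controls were neutral wells for no effect and buffer without enzyme for full effect; nearly all actives have a fitted effect of over 40% in size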
Target sequence (P25779 123-467 limits assumed): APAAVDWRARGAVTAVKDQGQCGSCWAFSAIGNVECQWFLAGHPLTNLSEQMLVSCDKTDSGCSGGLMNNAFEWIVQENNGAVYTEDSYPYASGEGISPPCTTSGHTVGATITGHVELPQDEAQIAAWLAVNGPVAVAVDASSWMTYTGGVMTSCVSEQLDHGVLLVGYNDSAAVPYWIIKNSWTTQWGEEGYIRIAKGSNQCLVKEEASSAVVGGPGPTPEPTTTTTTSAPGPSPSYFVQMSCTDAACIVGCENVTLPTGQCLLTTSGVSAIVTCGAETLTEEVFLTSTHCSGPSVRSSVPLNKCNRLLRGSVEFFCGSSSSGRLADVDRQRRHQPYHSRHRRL
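Cruzain (1.5 nM) preincubated 15 min at RT with compound in 100 mM sodium acetate pH 5.5, 5 mM DTT, 0.01% Triton X-100. Reaction started with 2 uM Z-FR-AMC; AMC fluorescence (ex 360/em 450 nm) change over 60 s gave rate.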
Cruzain inh noDet = qHTS Assay for Promiscuous and Specific Inhibitors of Cruzain (without detergent); AID 1476, 2009; Cruzipain (Trypanosoma cruzi), P25779; 200,000 compounds, 2.3% hits; Potency, µM, for inactives: max response, negative = inhibition, actives largely listed as inhibitors; purified cruzain, Z-FR-AMC fluorescence, no detergent;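 note: plate controls were enzyme without inhibitor for no effect and buffer without enzyme for full effect; nearly all actives have a fitted effect of over 40% in size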
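Detergent-free condition (0.00005% Triton X-100) in acetate buffer pH 5.5 with DTT. 1.5 nM enzyme and compound were pre-mixed 15 min, then 2 uM Z-FR-AMC substrate added; reaction progress from fluorescence change between first and third reads (60 s).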
An asterisk follows results filed as active; ? = inconclusive. Calls come from the whole dose curve; as a rule, active = well fitted curve in the direction sought with a large enough effect; inconclusive = small, poorly fitted or top-dose-only effect, or another doubt; inactive = no such curve, though single readings can be large; an effect the other way counts as inactive or inconclusive. Potency is the fitted concentration of half-maximal effect.

SMILES | Cruzain Triton | Cruzain inh noDet
Cc1ccc2[nH]c(=O)c(CN(Cc3ccc4c(c3)OCO4)Cc3nnnn3Cc3ccco3)cc2c1 | -3% | -8%
CC(CNC(=O)c1ccc(CSc2nc3ccncc3n2Cc2cccc(F)c2)cc1)c1ccccc1 (stereo unspecified) | -6% | 4%
Cc1ccc(CSc2nc(-c3cccs3)ccc2C#N)cc1 | -3% | 25µM*
Cc1ccc2nc(NC(=O)c3ccc(S(=O)(=O)N4CCC(C)CC4)cc3)sc2c1 | 3% | -11%
CC(/C=N/NC(=O)c1ccc(CN2c3cccc4cccc(c34)S2(=O)=O)cc1)c1ccccc1 (stereo unspecified) | -5% | 10µM*
COc1ccc(-c2nc3ccccc3n3c(-c4ccccc4)c4c(=O)n(C)c(=O)n(C)c4c23)cc1OC | -2% | 1%
COc1ccc(C(C)C(=O)c2ccc(O)cc2O)cc1 (stereo unspecified) | -15% | -10%
CC(C)(C)c1ccc(-c2csc(NC(=O)CN3C(=O)NC4(CCCCC4)C3=O)n2)cc1 | 2% | 7.9µM*
O=C(CN1CCCC(O)C1)N1c2ccccc2Sc2ccc(C(F)(F)F)cc21 (stereo unspecified) | 3% | -2%
CCn1c(-c2ccc(-c3ccccc3)cc2)c[nH]c1=S | 5% | 10µM*
Cc1ccc(NC(=O)C2CCN(C(=O)c3cnn(-c4ccccc4)c3-n3cccc3)CC2)cc1C | -7% | ?
CC1CCC(NC(=O)c2ccc3c(c2)N(Cc2ccccc2F)C(=O)c2ccccc2S3)CC1 (stereo unspecified) | -2% | ?
COc1cc(Cl)c(C)cc1Nc1nc2ccccc2c2nnc(C)n12 | 1% | 3%
Cc1ccc(CNc2ncccc2-c2nc3cc(Cl)ccc3o2)cc1 | -12% | 10µM*
COc1ccc(N(C(=O)c2cccc(C)c2)S(=O)(=O)c2ccc(C)cc2)cc1 | -5% | -9%
CCCSc1ncc(Cl)c(C(=O)Nc2c(C(=O)c3ccc(F)cc3)oc3ccccc23)n1 | -1% | -6%
COc1cc2c(cc1NC(=O)CSc1nc3cc(Cl)ccc3s1)oc1ccccc12 | -3% | 7.9µM*
CCC(Cn1nnc2ccccc2c1=O)NC(=O)Nc1ccc(C)cc1C (stereo unspecified) | -2% | -2%
Cn1c(CNC(=O)CSc2n[nH]c(-c3ccccc3)n2)nc2ccccc21 | 3% | 2%
COC(=O)c1ccc(NC(=O)CC2C(=O)N(c3ccccc3)C(=O)N2Cc2cccs2)cc1 (stereo unspecified) | 0% | -7%
O=C(N/N=C/C=C\c1ccccc1[N+](=O)[O-])c1cc(-c2ccc3ccccc3c2)n[nH]1 | -13% | 7.9µM*
CCC1Oc2ccc(C)cc2N(CC(=O)NCc2ccc(OC)cc2)C1=O (stereo unspecified) | -3% | -11%
CCOC(=O)c1cccc(NC(=O)c2cc3c(=O)n(C)c4ccccc4c3n2C)c1 | 1% | 13%
CCOc1ccc(C(=O)Nc2ccc(N3CCCC3)cc2)cc1 | -15% | 7.9µM*
CNC(=O)C1CCC(Cn2c(=O)c3sccc3n(CC(=O)N3CCC(C)CC3)c2=O)CC1 (stereo unspecified) | -1% | 1%
SMILES | Cruzain Triton | Cruzain inh noDet
CC(=O)Nc1cc(C(=O)OCC(=O)c2ccccc2)ccc1C | 1% | 3%
Cc1ccc(C2CC(=O)N(Cc3ccccc3)c3c2c(C)nn3-c2nc(C)cc(C)n2)cc1 (stereo unspecified) | -1% | ?
CCc1ccccc1NC(=O)c1sc(-n2nc(C)c(Cc3ccccc3)c2C)nc1C | -2% | -5%
Cc1cc(N2CCC(C(=O)Nc3ccc(F)cc3F)CC2)n2nc(C)c(-c3ccc(Cl)cc3)c2n1 | -1% | 3%
O[C@H]([C@H](O)[C@@H](O)c1nc2ccccc2[nH]1)[C@@H](O)c1nc2ccccc2[nH]1 | 1% | 5%
O=C(COC(=O)c1ccc(Cl)c(S(=O)(=O)N2CCc3ccccc3C2)c1)Nc1ncc(Cl)cc1Cl | 0% | 20µM*
COc1ccc(NC(=O)c2nn(C34CC5CC(CC(C5)C3)C4)cc2[N+](=O)[O-])cc1 | -4% | -1%
Brc1ccc(Nc2c3c(nc4nncn24)CCC3)cc1 | -2% | 8%
CC(C)C[C@H](N)c1nnc(SCc2ccc(Cl)cc2Cl)o1 | -2% | 1%
O=C(Nc1ccccc1)C1CCCCC1 | 2% | 7%
COc1cc2c(cc1NC(=O)C(C)Sc1nc3ccccc3n1C)oc1ccccc12 (stereo unspecified) | 1% | 25µM*
COc1ccc(C)cc1NC(=O)COC(=O)c1ccc(OCc2ccc(Cl)cc2Cl)c(OC)c1 | -1% | 25µM*
CN(C)S(=O)(=O)c1cccc(C(=O)N2CCc3ccccc32)c1 | 0% | -7%
COc1cc2c(cc1NC(=O)CSc1nccn1C)oc1ccccc12 | -11% | 8%
COc1ccc(CNC(=O)c2ccc(N3CCCC3)c(NC(=O)NCc3ccc(F)cc3)c2)cc1 | -5% | 3%
Nc1c(C(=O)Nc2ccc(Cl)c(C(F)(F)F)c2)sc2nc(-c3ccncc3)ccc12 | -3% | 1%
Cc1nnc(OC(C)C)c2nn(-c3ccccc3F)c(C)c12 | 5% | 2%
Cc1ccc(-c2noc(-c3ccc(NCc4ccco4)c([N+](=O)[O-])c3)n2)cc1 | -5% | -13%
O=C1CN2CCN(CC2)CC(=O)Nc2ccc(cc2)S(=O)(=O)c2ccc(cc2)NC(=O)CN2CCN(CC2)CC(=O)Nc2ccc(cc2)S(=O)(=O)c2ccc(cc2)N1 | 3.2µM* | 3.2µM*
CCc1ccc2occ(CC(=O)Nc3ccc(OC)c(Cl)c3)c2c1 | -7% | -9%
FC(F)(F)c1cccc(-c2ccc(-c3csnn3)o2)c1 | -7% | -2%
COc1cc2c(cc1NC(=O)CSc1nc3ccccc3[nH]1)oc1ccccc12 | 6% | 25µM*
COc1ccc(C(=O)Nc2cc(C(C)C)c(O)c(S(=O)(=O)c3ccc(Cl)cc3)c2C)cc1 | -2% | ?
CCC(=O)Nc1cc(C(=O)OCc2ccc(C(=O)Oc3ccccc3)cc2)ccc1C | -2% | 13µM*
Nc1cccc2cc(S(=O)(=O)Nc3ccc(C(=O)O)cc3)ccc12 | 0% | -1%
SMILES | Cruzain Triton | Cruzain inh noDet
Cc1ccccc1C(=O)Nc1ccc2nc(SCC(=O)N3CCc4ccccc43)sc2c1 | -1% | 10µM*
CN(C)S(=O)(=O)c1ccc(C(=O)Nc2nc(-c3cccs3)cs2)cc1 | -7% | 9%
O=C(N/N=C/c1ccc(Br)s1)c1cccc([N+](=O)[O-])c1 | -14% | 20µM*
O=C(Nc1ccc2ccccc2c1)c1nn(C23CC4CC(CC(C4)C2)C3)cc1Br | 4% | 10µM*
O=S(=O)(NCCNC/C=C/c1ccc(Br)cc1)c1cccc2cnccc12 | -9% | -7%
CC[n+]1c(/C=C/C=C/N(C(C)=O)c2ccccc2)sc2ccccc21 | -4% | 20µM*
Cc1c(NC(=O)c2ccccc2)cc(C(C)C)c(O)c1S(=O)(=O)c1ccc(Cl)cc1 | -2% | ?
COC(=O)c1ccc(Cn2c(SCc3cccc(C)c3)nc3ccncc32)cc1 | -9% | ?
O=S(=O)(c1ccc(Cl)cc1)n1ccc(-c2cccc(OCc3c(F)cccc3Cl)c2)n1 | 4% | 20µM*
O=C(CSc1nnc(-c2ccc(F)cc2)c2ccccc12)Nc1cccc(Cl)c1 | -4% | 16µM*
CCCCCC(=O)Nc1nc(C)c(-c2csc(Nc3cc(Cl)ccc3C)n2)s1 | -3% | 10µM*
CCN(CC)c1ccc(NC(=O)C2CCCN(S(=O)(=O)c3ccc4c(c3)oc(=O)n4C)C2)c(C)c1 (stereo unspecified) | 2% | 6%
COc1ccc(NC(=O)C2CCC(CNS(=O)(=O)c3ccc(Br)s3)CC2)c(OC)c1 (stereo unspecified) | -4% | 12%
CCCSc1ncc(Cl)c(C(=O)Nc2ccc(S(=O)(=O)N3CCCCC3C)cc2)n1 (stereo unspecified) | -6% | -26%
N#Cc1cc2ccccc2nc1SCC(=O)Nc1ccc(S(=O)(=O)N2CCCC2)cc1 | -4% | ?
Cc1ccc(/C=N/NC(=O)c2cccc([N+](=O)[O-])c2)o1 | -5% | 2%
